Results on one sequence are retold here after publication PMC7862700, “An all-to-all approach to the identification of sequence-specific readers for epigenetic DNA modifications on cytosine”.

Holding throughout (test): DAPPL (digital affinity profiling via proximity ligation, sequencing); 10 mM Tris-HCl pH 7.5, 50 mM NaCl, 1 mM DTT, 4% glycerol, room temperature, 30 min; GST-TFs on glutathione beads, 16-mer random dsDNA library, 0.1% formaldehyde crosslink after washing; high values mean tight binding
The target in one test is T1, FLI1 (Homo sapiens, UniProt Q01543 1-452).
T1 sequence: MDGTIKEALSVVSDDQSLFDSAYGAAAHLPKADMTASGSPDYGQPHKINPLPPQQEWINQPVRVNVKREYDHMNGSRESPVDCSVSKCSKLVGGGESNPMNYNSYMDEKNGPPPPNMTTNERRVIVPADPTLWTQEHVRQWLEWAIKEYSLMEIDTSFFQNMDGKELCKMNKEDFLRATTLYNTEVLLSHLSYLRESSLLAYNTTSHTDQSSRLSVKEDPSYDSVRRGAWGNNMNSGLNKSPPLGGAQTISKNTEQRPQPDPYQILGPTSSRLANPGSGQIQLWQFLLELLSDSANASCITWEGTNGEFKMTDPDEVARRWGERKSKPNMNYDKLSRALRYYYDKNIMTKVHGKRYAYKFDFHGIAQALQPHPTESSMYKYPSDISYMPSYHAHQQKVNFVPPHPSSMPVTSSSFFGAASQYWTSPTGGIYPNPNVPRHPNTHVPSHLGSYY
The settings on record: protein: recombinant; tags: N-terminal GST; dsDNA, one strand shown. Summed up:
(§1)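 Binding signal is each hexamer's read frequency for a factor divided by its frequency in the tag-only sample. The factors were GST-fused human transcription factors from yeast, captured on glutathione beads, DNA-barcoded and pooled with that sample. Pools were incubated with 200 nmole of a random double-stranded 16-mer DNA library in Tris/NaCl/DTT/glycerol buffer at room temperature for 30 min, then washed, crosslinked with 0.1% formaldehyde, proximity-ligated with BsaI/T4 ligase (1 h, 37 °C), PCR-amplified and sequenced on an Illumina NextSeq500.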

A further test has as its target T2, ELK1 (Homo sapiens, UniProt P19419 1-428).
T2 sequence: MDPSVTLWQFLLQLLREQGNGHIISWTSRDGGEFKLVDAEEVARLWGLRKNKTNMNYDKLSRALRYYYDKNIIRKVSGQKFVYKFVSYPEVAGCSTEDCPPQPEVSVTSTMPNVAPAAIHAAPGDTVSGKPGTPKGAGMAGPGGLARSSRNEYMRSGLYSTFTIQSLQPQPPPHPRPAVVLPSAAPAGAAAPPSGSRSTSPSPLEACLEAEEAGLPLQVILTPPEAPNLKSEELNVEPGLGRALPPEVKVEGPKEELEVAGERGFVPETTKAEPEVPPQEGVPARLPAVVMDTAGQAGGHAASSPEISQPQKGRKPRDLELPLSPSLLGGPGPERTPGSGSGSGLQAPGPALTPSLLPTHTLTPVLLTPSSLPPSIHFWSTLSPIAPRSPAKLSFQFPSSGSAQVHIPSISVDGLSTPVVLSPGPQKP
Conditions: protein: recombinant; tags: N-terminal GST; dsDNA, one strand shown. Summed up: as §1

Another test deals with T3, GABPA (Homo sapiens, UniProt Q06546 1-454).
T3 sequence: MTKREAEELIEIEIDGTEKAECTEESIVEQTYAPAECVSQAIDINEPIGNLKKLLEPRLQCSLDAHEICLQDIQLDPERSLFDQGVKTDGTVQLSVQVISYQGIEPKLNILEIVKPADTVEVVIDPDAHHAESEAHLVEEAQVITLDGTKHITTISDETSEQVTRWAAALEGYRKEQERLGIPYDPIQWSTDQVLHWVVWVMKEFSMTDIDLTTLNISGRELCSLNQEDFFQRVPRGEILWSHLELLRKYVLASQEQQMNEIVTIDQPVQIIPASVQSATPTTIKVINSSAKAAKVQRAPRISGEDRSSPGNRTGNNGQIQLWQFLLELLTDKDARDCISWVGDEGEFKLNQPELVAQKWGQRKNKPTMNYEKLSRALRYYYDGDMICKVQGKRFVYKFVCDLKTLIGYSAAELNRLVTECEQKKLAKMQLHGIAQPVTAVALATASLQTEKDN
The settings on record: protein: recombinant; tags: N-terminal GST; dsDNA, one strand shown. Summed up:
as §1

The next test has as its target T4, ERG (Homo sapiens, UniProt P11308 1-479).
T4 sequence: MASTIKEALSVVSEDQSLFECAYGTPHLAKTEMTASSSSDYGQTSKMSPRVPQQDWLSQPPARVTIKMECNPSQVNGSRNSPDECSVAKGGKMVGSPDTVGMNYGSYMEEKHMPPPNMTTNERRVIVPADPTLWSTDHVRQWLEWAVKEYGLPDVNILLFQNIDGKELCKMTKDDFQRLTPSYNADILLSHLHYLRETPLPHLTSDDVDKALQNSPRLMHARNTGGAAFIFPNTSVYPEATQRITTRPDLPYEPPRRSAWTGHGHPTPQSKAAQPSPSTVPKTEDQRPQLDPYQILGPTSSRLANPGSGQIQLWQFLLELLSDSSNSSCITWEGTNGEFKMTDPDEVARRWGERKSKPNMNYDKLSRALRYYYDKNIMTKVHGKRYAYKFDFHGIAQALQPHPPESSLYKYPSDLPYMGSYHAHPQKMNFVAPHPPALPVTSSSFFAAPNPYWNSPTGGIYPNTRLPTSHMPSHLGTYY
The settings on record: protein: recombinant; tags: N-terminal GST; dsDNA, one strand shown. Summed up:
as §1

A further test has as its target ELF1 (Homo sapiens, UniProt P32519 1-619). The settings on record: protein: recombinant; tags: N-terminal GST; dsDNA, one strand shown. Summed up:
as §1

The target in a further test is T5, EHF (Homo sapiens, UniProt Q9NZC4 1-300).
T5 sequence: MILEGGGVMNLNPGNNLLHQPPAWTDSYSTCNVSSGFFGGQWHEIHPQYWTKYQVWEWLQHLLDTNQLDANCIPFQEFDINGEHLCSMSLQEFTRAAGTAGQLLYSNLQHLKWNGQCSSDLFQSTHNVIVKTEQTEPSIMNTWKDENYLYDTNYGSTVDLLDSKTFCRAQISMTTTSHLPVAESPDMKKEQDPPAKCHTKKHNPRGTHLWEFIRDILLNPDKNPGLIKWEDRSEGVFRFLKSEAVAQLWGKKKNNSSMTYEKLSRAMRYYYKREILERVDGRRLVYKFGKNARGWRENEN
Conditions: protein: recombinant; tags: N-terminal GST; dsDNA, one strand shown. Summed up:
as §1

In another test the target is SPI1 (Homo sapiens, UniProt P17947 1-270). Conditions: protein: recombinant; tags: N-terminal GST; dsDNA, one strand shown. Summed up: as §1
A further test concerns the target SPIB (Homo sapiens, UniProt Q01892 1-262). The settings on record: protein: recombinant; tags: N-terminal GST; dsDNA, one strand shown. Summed up: as §1
In another test the target is T6, ELK3 (Homo sapiens, UniProt P41970 1-407).
T6 sequence: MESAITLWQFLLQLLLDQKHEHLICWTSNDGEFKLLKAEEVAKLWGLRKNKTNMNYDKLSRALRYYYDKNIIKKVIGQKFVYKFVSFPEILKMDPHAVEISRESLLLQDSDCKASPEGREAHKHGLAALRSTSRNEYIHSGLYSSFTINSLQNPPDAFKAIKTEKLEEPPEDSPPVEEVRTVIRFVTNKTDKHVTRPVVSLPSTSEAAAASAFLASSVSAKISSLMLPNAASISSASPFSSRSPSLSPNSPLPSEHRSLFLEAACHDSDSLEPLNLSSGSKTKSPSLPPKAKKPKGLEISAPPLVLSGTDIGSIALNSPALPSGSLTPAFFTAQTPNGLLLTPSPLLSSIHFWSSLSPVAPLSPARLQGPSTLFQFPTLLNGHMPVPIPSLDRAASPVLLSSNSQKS
Conditions: protein: recombinant; tags: N-terminal GST; dsDNA, one strand shown. Summed up: as §1

In another test the target is T7, FEV (Homo sapiens, UniProt Q99581 1-238).
T7 sequence: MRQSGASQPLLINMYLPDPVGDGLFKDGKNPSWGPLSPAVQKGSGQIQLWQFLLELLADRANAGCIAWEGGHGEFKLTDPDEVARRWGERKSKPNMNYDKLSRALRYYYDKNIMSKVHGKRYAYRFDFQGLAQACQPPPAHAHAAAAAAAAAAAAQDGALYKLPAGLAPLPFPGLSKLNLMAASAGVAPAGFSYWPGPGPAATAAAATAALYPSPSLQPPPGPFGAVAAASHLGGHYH
Conditions: protein: recombinant; tags: N-terminal GST; dsDNA, one strand shown. Summed up:
as §1

Another test deals with ETV5 (Homo sapiens, UniProt P41161 1-510). The settings on record: protein: recombinant; tags: N-terminal GST; dsDNA, one strand shown. Summed up: as §1
In another test the target is HSF1 (Homo sapiens, UniProt Q00613 1-529). Conditions: protein: recombinant; tags: N-terminal GST; chain copies: 3; dsDNA, one strand shown. Summed up: as §1
A further test concerns the target T8, SPIC (Homo sapiens, UniProt Q8N5J4 1-248).
T8 sequence: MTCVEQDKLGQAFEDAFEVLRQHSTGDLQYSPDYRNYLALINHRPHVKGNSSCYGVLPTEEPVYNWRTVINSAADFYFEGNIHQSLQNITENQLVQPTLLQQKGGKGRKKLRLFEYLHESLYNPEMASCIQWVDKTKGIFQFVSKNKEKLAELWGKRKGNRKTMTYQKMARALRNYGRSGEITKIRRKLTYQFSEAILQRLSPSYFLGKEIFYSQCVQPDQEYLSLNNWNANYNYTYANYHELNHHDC
The settings on record: protein: recombinant; tags: N-terminal GST; dsDNA, one strand shown. Summed up:
as §1

For another test, the target named is ELF4 (Homo sapiens, UniProt Q99607 1-663). Conditions: protein: recombinant; tags: N-terminal GST; dsDNA, one strand shown. Summed up: as §1
The next test has as its target T9, ELK4 (Homo sapiens, UniProt P28324-2 1-405).
T9 sequence: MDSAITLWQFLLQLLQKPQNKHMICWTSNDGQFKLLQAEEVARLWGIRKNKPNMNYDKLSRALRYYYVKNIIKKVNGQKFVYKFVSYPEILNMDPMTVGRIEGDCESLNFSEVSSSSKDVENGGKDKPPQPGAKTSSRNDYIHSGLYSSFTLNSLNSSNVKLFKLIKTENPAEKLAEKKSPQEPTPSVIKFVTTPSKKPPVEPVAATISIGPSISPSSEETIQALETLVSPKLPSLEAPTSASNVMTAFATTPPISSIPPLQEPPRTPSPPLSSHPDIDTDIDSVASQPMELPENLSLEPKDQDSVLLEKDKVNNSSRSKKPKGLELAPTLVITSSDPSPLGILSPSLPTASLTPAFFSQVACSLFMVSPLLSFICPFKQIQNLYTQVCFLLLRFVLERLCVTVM
The settings on record: protein: recombinant; tags: N-terminal GST; dsDNA, one strand shown. Summed up: as §1

For the next test, the target named is T10, ELF3 (Homo sapiens, UniProt P78545 1-371).
T10 sequence: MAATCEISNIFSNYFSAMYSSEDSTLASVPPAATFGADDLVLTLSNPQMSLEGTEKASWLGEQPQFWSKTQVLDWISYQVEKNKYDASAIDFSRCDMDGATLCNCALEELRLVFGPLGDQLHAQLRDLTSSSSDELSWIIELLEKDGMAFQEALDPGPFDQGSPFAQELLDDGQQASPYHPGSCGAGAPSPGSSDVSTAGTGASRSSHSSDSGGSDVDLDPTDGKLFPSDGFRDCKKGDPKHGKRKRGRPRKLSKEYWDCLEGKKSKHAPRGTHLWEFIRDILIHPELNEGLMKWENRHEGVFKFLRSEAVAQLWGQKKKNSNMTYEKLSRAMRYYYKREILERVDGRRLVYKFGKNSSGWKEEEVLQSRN
Conditions: protein: recombinant; tags: N-terminal GST; dsDNA, one strand shown. Summed up:
as §1

A further test deals with CRX (Homo sapiens, UniProt O43186 1-299). Conditions: protein: recombinant; tags: N-terminal GST; dsDNA, one strand shown. Summed up: as §1
Another test addresses ETV1 (Homo sapiens, UniProt P50549 1-477). Conditions: protein: recombinant; tags: N-terminal GST; dsDNA, one strand shown. Summed up:
as §1

Sequence of HSF1 (Q00613 whole entry): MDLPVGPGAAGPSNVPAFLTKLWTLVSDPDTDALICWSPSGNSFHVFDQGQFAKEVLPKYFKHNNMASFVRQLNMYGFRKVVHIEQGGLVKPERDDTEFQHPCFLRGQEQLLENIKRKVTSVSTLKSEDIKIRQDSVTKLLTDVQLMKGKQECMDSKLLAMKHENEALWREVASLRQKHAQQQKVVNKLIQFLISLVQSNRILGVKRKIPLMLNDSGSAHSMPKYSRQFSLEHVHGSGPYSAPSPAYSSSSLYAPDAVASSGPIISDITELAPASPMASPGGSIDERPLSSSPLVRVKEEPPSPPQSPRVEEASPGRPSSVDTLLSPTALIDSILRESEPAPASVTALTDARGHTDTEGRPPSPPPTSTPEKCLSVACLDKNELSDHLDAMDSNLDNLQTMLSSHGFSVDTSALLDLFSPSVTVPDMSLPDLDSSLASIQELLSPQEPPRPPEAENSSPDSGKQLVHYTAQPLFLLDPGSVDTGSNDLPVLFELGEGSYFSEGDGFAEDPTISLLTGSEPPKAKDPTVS
Sequence of ETV5 (P41161 whole entry): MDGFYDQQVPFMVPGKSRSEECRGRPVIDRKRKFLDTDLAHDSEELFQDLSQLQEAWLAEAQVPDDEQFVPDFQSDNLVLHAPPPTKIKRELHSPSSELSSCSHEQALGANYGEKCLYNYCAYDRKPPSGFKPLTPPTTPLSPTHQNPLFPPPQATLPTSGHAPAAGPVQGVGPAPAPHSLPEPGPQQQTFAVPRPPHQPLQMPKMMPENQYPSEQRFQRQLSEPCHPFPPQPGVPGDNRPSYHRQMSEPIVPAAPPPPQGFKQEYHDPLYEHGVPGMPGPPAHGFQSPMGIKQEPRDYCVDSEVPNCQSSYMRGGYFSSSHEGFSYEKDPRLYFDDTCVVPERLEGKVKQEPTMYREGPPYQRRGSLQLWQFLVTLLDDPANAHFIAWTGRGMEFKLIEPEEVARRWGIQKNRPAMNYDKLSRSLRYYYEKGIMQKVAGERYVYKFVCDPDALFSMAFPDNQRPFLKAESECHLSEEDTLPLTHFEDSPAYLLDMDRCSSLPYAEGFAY
Sequence of ELF1 (P32519 whole entry): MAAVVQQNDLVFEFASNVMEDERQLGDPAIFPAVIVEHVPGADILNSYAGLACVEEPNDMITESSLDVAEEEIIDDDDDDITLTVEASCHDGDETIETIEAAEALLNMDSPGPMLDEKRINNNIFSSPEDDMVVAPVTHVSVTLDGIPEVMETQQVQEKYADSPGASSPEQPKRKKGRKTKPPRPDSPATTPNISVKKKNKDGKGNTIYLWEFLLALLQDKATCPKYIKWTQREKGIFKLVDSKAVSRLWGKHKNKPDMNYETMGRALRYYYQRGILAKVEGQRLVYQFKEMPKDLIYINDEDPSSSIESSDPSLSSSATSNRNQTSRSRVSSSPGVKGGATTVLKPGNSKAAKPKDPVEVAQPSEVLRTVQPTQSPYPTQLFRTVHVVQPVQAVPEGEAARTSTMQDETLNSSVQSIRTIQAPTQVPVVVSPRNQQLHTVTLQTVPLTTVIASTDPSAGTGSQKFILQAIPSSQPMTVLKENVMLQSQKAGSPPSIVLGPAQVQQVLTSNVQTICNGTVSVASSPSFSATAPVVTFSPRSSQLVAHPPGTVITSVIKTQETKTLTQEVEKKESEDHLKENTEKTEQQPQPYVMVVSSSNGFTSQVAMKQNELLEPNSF
Sequence of CRX (O43186 whole entry): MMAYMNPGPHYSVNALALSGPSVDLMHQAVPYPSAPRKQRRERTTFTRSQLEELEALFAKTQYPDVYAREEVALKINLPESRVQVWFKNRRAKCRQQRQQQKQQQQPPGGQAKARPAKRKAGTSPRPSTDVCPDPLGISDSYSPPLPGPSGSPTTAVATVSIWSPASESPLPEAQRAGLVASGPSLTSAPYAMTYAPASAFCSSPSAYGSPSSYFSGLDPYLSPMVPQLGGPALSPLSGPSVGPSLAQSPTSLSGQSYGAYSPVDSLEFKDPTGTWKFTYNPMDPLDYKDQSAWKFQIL
Sequence of ETV1 (P50549 whole entry): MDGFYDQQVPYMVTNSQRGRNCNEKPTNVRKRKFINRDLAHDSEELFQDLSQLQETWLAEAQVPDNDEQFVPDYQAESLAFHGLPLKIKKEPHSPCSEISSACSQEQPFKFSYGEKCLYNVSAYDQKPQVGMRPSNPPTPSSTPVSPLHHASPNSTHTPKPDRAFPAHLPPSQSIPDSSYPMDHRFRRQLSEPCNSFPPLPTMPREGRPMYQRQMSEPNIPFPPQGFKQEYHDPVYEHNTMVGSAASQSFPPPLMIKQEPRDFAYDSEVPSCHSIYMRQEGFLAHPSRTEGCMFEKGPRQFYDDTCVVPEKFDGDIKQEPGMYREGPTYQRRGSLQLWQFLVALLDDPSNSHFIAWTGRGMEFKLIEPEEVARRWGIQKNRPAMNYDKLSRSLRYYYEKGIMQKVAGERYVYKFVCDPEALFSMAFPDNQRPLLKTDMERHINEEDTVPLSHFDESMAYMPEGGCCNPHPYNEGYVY
Sequence of SPIB (Q01892 whole entry): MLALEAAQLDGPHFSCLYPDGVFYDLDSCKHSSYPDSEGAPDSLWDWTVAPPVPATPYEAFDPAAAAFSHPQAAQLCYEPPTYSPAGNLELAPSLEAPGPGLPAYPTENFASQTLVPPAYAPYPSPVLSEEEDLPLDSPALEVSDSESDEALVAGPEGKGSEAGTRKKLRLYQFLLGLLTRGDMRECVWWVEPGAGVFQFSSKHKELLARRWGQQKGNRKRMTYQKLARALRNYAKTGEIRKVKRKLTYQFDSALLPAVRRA
Sequence of ELF4 (Q99607 whole entry): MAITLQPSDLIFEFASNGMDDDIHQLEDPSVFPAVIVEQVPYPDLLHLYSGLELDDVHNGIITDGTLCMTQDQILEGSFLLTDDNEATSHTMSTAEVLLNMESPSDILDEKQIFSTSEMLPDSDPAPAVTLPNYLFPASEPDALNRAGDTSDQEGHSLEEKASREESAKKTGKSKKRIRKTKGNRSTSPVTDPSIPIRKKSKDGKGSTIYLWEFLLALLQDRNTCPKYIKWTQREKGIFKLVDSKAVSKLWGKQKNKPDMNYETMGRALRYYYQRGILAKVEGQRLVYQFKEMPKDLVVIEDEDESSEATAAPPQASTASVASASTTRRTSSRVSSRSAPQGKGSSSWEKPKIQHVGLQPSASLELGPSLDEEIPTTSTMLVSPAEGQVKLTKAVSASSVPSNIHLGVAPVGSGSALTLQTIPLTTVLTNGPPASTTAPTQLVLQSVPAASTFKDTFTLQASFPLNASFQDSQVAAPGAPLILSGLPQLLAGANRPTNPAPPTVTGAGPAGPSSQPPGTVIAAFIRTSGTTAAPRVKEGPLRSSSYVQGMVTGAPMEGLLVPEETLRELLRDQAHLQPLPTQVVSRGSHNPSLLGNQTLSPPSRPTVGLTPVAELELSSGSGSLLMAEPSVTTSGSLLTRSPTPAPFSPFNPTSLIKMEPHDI

AACGTT: the binding signal with FLI1 was 1.07 fold enrichment (6-mer frequency, TF over GST control); with ELK1 it was 1.15 fold enrichment (6-mer frequency, TF over GST control); in the test with GABPA it was 1.04 fold enrichment (6-mer frequency, TF over GST control); with ERG it was 1.15 fold enrichment (6-mer frequency, TF over GST control); with ELF1, 1.14 fold enrichment (6-mer frequency, TF over GST control); in the test with EHF, 1.09 fold enrichment (6-mer frequency, TF over GST control). Further, the binding signal with SPI1 is 1.06 fold enrichment (6-mer frequency, TF over GST control); with SPIB, 1.15 fold enrichment (6-mer frequency, TF over GST control); with ELK3, 1.28 fold enrichment (6-mer frequency, TF over GST control); in the test with FEV, 1.08 fold enrichment (6-mer frequency, TF over GST control); with ETV5, 1.07 fold enrichment (6-mer frequency, TF over GST control); with HSF1 it was 1.32 fold enrichment (6-mer frequency, TF over GST control). In addition, the binding signal with SPIC is 1.23 fold enrichment (6-mer frequency, TF over GST control); in the test with ELF4, 1.14 fold enrichment (6-mer frequency, TF over GST control); with ELK4, 1.02 fold enrichment (6-mer frequency, TF over GST control); in the test with ELF3, 1.05 fold enrichment (6-mer frequency, TF over GST control); in the test with CRX it was 1.02 fold enrichment (6-mer frequency, TF over GST control); in the test with ETV1, 1.1 fold enrichment (6-mer frequency, TF over GST control).
